Assay results: PubChem BioAssay
Unmarked numbers belong to inactive results. How the calls were made is not given here.

What follows are compounds tested against Pantothenate synthetase (Mycobacterium tuberculosis (strain ATCC 25618 / H37Rv)) (UniProt P9WIL5) (assay: Recombinant Mtb pantothenate synthetase (PanC) inhibitors, coupled enzyme, confirmatory (AID 375;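 further: 0% = full reaction with vehicle and 100% = no enzyme background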)). Conditions: coupled enzyme assay; at 10 µM, hits give high values.
Pantothenate synthetase (Mycobacterium tuberculosis (strain ATCC 25618 / H37Rv)), sequence (P9WIL5 whole entry, looked up): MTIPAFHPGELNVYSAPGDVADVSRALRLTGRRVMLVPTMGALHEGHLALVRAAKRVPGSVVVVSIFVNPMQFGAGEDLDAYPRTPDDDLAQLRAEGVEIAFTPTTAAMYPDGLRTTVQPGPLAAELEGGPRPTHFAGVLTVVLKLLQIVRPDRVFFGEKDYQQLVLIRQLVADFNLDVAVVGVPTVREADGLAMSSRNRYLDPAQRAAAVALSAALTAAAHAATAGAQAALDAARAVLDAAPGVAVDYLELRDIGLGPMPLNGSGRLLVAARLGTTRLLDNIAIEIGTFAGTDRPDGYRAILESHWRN

Structure (SMILES)	inhibition [%]
Cc1cc(NC(=O)COc2ncnc3sc(C)c(C)c23)no1	0
Cc1ccccc1CSc1nnc(C)c(=O)[nH]1	0
Cn1nc(-c2ccc(C(=O)N3CCN(c4ccccc4)CC3)cc2)c2ccccc2c1=O	0
CN(C)/C=C(\C#N)c1nc2ccccc2[nH]1	0
CCOC(=O)C(C)C1(O)c2ccccc2-c2ncccc21 (stereo not given)	0
Cc1ccccc1Cn1nc(C)c(NC(=O)c2noc3c2CCc2ccccc2-3)c1C	0
C=CCn1c(N)c(C(=O)OC(C)(C)C)c2nc3ccccc3nc21	1
O=C(Nc1ccc2oc(Cc3ccc(Cl)cc3)nc2c1)c1cccnc1	0
CCn1c(=O)cc(SCC(=O)NCC2CCCO2)c2ccccc21 (stereo not given)	6
Cc1ccc(CSc2nc3c(c(=O)[nH]2)CCC3)cc1	1
CC(C)N(C=O)C1(C(=O)NC2CCCCC2)CCCCC1	4
CCn1c(SCC(=O)Nc2cc(NC(C)=O)ccc2OC)nnc1-c1ccccn1	2
CC(=O)N[C@@H](CS)C(=O)O	0
Cc1ccc(NC(=O)C2CCCNC2=O)nc1 (stereo not given)	0
CC1CN(c2nc3ccccn3c(=O)c2/C=C(\C#N)S(=O)(=O)c2ccccc2)CC(C)O1 (stereo not given)	5
CCC(C)NC(=O)c1cc(-c2ccc(OC)cc2)on1 (stereo not given)	0
CCOC(=O)N1CCC(n2c(SCC(=O)NCc3ccco3)nc3ccsc3c2=O)CC1	0
COc1ccc(-c2noc(C3CCCN(C(=O)CCc4ccccc4)C3)n2)cc1 (stereo not given)	0
CCOC(=O)N1CCN(C(=O)c2cn(CC)c3cc(N4CCN(C)CC4)c(F)cc3c2=O)CC1	0
CCOC(=O)CC(=O)CSc1[nH]c(=O)cc(C)c1C#N	8

Structure (SMILES)	inhibition [%]
O=C(Nc1ccccc1C(=O)N1CCOCC1)c1cccc(S(=O)(=O)N2CCCC2)c1	0
Nc1nc(SCc2nc3scc(-c4cccs4)c3c(=O)[nH]2)n[nH]1	6
CCCN(CCO)Cc1cccc(Br)c1	3
O=C(CN(CCc1ccccc1)C(=O)CNS(=O)(=O)c1ccccc1)NCC1CCCO1 (stereo not given)	0
COC(=O)CSC1=NS(=O)(=O)c2ccccc21	0
CCCC(=O)Nc1ccc(NC(=O)C2CC2)cn1	2
CC(C)[N+](C)(CCOC(=O)C1c2ccccc2Oc2ccccc21)C(C)C	0
C=CCC(NCc1ccco1)c1ccc(OC)cc1OC (stereo not given)	3
COc1cccc(-c2csc3nnc(SCC(=O)c4ccc(NC(C)=O)cc4)n23)c1	1
Cc1ccc(S(=O)(=O)NCC(=O)OCN2C(=O)c3ccccc3C2=O)cc1	4
O=C(CSCc1n[nH]c(=O)[nH]1)NCCOc1cccc(Oc2ccccc2)c1	1
Nc1cccc(C(=O)O)c1	0
CCCC(=O)Nc1ccc(NC(=O)c2cccs2)cn1	5
Cn1c(SCc2nc3ccccc3c(=O)[nH]2)nnc1-c1ccco1	13
COc1ccc(N2CCN(c3ccc(N)cc3C#N)CC2)cc1	7
Cc1ccc(C)c(N2CCN(C(=O)c3cc4ccccn4n3)CC2)c1	0
CCOC(=O)Nc1ccc(NS(=O)(=O)c2ccc(C)cc2)cc1	0
CC(C)n1c(=NC(=O)c2ccco2)c(C#N)cc2c(=O)n3ccccc3cc21	0
Cc1ccc2occ(CN3CCN(c4ccccc4)CC3)c(=O)c2c1	0
O=C(NCCN1C(=O)C2C3C=CC(C3)C2C1=O)N1CCCCC1 (stereo not given)	0
